Drawing on PubChem BioAssay AID493169 (National Center for Advancing Translational Sciences (NCATS), 2011), this text covers Potency for 40 compounds.

Results filed as inconclusive are left out. Entries that show only a call come without a potency. The source made the active and inactive calls. The call rests on the fitted dose curve; in most records, active means well fitted inhibition curve with a large enough effect; inconclusive means small, poorly fitted or top-dose-only effect; inactive means flat fitted curve, though single readings scatter.
Potency means the concentration at half of the fitted maximal effect.

This assay in a line: CHOP2 Reporter Counterscreen Assay for Inhibitors of Ubiquitin-specific Protease USP2a.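 Further: activated enterokinase alone at 50 pM in a cell-free format rather than USP2a or CHOP2; nearly all actives have a fitted effect of over 55% in size.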 The note with it: purified enterokinase, fluorogenic substrate, 485/531 nm; series mostly up to 38.3 µM. Summed up:
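Cell-free counterscreen with pre-activated enterokinase alone (50 pM final) in 20mM Tris-HCl pH 8.0, 2mM CaCl2, 2mM beta-mercaptoethanol, 0.05% CHAPS; compound preincubation 30 min RT, reporter substrate 25nM final, fluorescence read after 10 min (Ex 485/Em 531).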
(In general: Counterscreens check selectivity or assay interference.)
Consider `NS(=O)(=O)c1ccc(N=Nc2c(O)c(C(=O)O)cc3ccccc23)cc1`, for which the Potency was 11.2 µM (active).
On to `O=C1COc2ccc(C(=O)COC(=O)/C=C/c3ccc(Br)o3)cc2N1`, for which the Potency is 2.82 µM (active).
For the compound `C=CCn1c(NCc2cc(C)ccc2O)nc2ccccc21`, the Potency result is “inactive”.
For `Cc1cc2c(c(=O)n1CC1CCCO1)C(c1ccco1)C(C#N)=C(N)O2` (stereo not given) the value was “inactive”; for `COc1ccc(-c2csc(Nc3ccc(S(=O)(=O)Nc4cc(OC)nc(OC)n4)cc3)n2)cc1`, “inactive”; for `Cc1ccc(C(=O)N(C)CC(=O)Nc2cccc(C)c2C)o1`, “inactive”.
Take `CCCn1c(NC(=O)c2ccc(Br)cc2)nc2ccccc21`: the Potency result was “inactive”.
The entry for `O=C(c1ccccc1)N1CCN(C2C3CC4CC(C3)CC2C4)CC1` (stereo not given) is “inactive”.
The entry for `O=[N+]([O-])c1c(NCCO)cc(N2CCN(Cc3ccc4c(c3)OCO4)CC2)c2nonc12` is “inactive”; for `Cc1cc(-c2csc(NCc3ccccc3)n2)c(C)n1C` it is 12.6 µM (active); for `O=S(=O)(c1cc(Cl)ccc1Cl)N1CCNCC1` it is “inactive”.
`COc1ccc(C2CC(=O)N3CN(c4ccccc4F)CSC3=C2C#N)cc1OC` (stereo not given): the Potency result was “inactive”.
As to `Cc1cc(N2CCOCC2)nc(SCC(=O)c2ccc(Cl)cc2)n1`, the Potency entry is “inactive”.
For `Cc1ccc(C(=O)O/N=C/c2c(C(F)(F)F)nn(C)c2Sc2ccc(Cl)cc2)cc1` the value was “inactive”; for `NC(=O)C[C@@H]1N[C@]2(C(=O)Nc3ccccc32)[C@@H]2C(=O)N(c3cc(C(F)(F)F)ccc3Cl)C(=O)[C@H]12`, “inactive”.
Turning to `CCOc1cc(/C=C2\C(=O)N(c3nc(-c4ccc(Br)cc4)cs3)N=C2c2ccccc2)ccc1O`, the Potency is 4.47 µM (active).
Consider `N#Cc1cc(Sc2ccccn2)c(Sc2ccccn2)cc1C#N`, for which the Potency entry was “inactive”.
For `COc1cccc(NC(=O)CSc2nncn2-c2ccccn2)c1` the value was “inactive”; for `COc1cc2cc(CN(CCN3CCCC3)C(=O)Nc3ccc(F)cc3)c(=O)[nH]c2cc1OC`, “inactive”.
On to `COC(=O)c1ccccc1NC(=O)CSc1nc(O)cc(=O)n1C1CCCC1`, for which the Potency result is “inactive”.
For `C#CCOCCOCCOCCNc1nc(N2CCN(C(=O)CCCCCCCCCCNC(=O)[C@@H](CCC(=O)O)n3cc(CCCCCN)nn3)CC2)nc(N2CCN(C(=O)CCCCCCCCCCNC(=O)[C@H]([C@@H](C)CC)n3cc(CCCCCN)nn3)CC2)n1` the value was 5.01 µM (active); for `C=C(C)COc1ccc(-c2[nH]ncc2Oc2ccccc2OCC)c(O)c1`, “inactive”; for `O=C(CCCN1C(=O)/C(=C\c2ccco2)SC1=S)Nc1ccc(O)cc1C(=O)O`, 12.6 µM (active).
The entry for `CC(C)(C)OC(=O)C[C@H]1C/C=C\C[C@H](CC(=O)N(CCO)Cc2ccccc2)C(=O)NC[C@H](c2ccccc2)OC1=O` is “inactive”; for `CCOc1ccc(NC(=O)c2ccc(NC(=O)COC(=O)c3ccc(NC(=O)CC#N)cc3)cc2)cc1` it is 2.82 µM (active); for `COc1ccc(Cl)cc1C(=O)Nc1cccc(-c2ccc3nncn3n2)c1` it is 10 µM (active).
Take `CNc1sc(C(=O)c2ccc(F)cc2)c(N)c1-c1nc2ccccc2s1`: the Potency result is “inactive”.
Regarding `Cc1[nH]c2ccccc2c1C(c1ccccn1)c1c(C)[nH]c2ccccc12`, the Potency entry is “inactive”.
The entry for `CN(c1ccccc1)S(=O)(=O)c1ccc(Cl)c(C(=O)NCCc2c[nH]c3ccccc23)c1` is “inactive”; for `Cc1ccc(C=Nc2ccccc2C(N)=O)cc1` it is “inactive”; for `COC(=O)c1ccc(CSc2ncnc3ccccc23)o1` it is “inactive”.
With `Cn1c2ccccc2c2nnc(SC3CCOC3=O)nc21` (stereo not given), the Potency result was “inactive”.
The figure for `COC(=O)CSc1nnc(NC(=O)C2CC(=O)N(c3ccc(F)cc3)C2)s1` (stereo not given) is 10 µM (active).
Take `CCN=C1SC(C(=O)Nc2cccc(OCC)c2)CC(=O)N1CC` (stereo not given): the Potency result was “inactive”.
For `COc1cccc(N2C(=O)C3CCCN3C2c2ccc(N(C)C)cc2)c1` (stereo not given) the value was “inactive”; for `S=c1[nH]nc(-c2cc(-c3ccco3)[nH]n2)n1-c1cccc2ccccc12`, “inactive”; for `COc1ccccc1-n1c(SCC(=O)Nc2ccc(C)cc2)nc(O)cc1=O`, “inactive”.
In the case of `Cc1noc(NS(=O)(=O)c2ccc(N/C=C\C(=O)c3cccc4ccccc34)cc2)c1C`, the Potency entry was “inactive”.
Take `CC(C)(C)[C@H]1COC(=O)[C@@H](Cc2ccc(F)cc2)C/C=C\C[C@@H](CC(=O)N[C@@H](CO)Cc2ccccc2)C(=O)N1`: the Potency result is “inactive”.
For `O=C(CSc1ccc(Br)c2cccc(Cl)c12)Nc1ccc(S(=O)(=O)Nc2nccs2)cc1` the value was 11.2 µM (active).
